# Data: PubChem BioAssay (NCI)
# Where “and” joins values, the source holds several entries; their conditions need not be identical. Equal entries are not always repeated. Compounds without any hit were thinned out: in the full panel of roughly 83,000, 20% have a hit.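 Compound tested at a single concentration for 48 hours in 96-well plates; a percent growth value below 10 was scored as active.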 Calls of active or inactive are those of the source.
# How the values were obtained:
# Assay in all cases: NCI-60 one-dose screen, 48 h (100 = growth as untreated, 0 = no growth, -100 = all killed)
# Settings in all cases: 10 µM unless noted
# [1] = test system: NCI-H23 lung
# [2] = test system: NCI-H226 lung
# [3] = test system: NCI-H322M lung
# [4] = test system: HOP-62 NSCLC
# [5] = test system: HOP-92 NSCLC
# [6] = test system: NCI-H522 lung
# [7] = test system: A549/ATCC NSCLC
# [8] = test system: 786-0 renal
# [9] = test system: COLO 205 colon
# [10] = test system: NCI-H460 lung
Structure (SMILES),growth [1],growth [2],growth [3],growth [4],growth [5],growth [6],growth [7],growth [8],growth [9],growth [10]
Nc1nc(N)c2cc(S(=O)(=O)c3ccccc3)ccc2n1,45% (inactive) and 40.9% (inactive),63.2% (inactive) and 79.3% (inactive),43.6% (inactive) and 41.5% (inactive),54.8% (inactive) and 46.3% (inactive),64.9% (inactive) and 92.5% (inactive),46.2% (inactive) and 68.9% (inactive),13.4% (inactive) and 25.7% (inactive),29.5% (inactive) and 26.8% (inactive),53.7% (inactive) and 58.3% (inactive),–
COC(=O)c1ccccc1Cl,103% (inactive),101% (inactive),97.4% (inactive),98.3% (inactive),85.3% (inactive),102% (inactive),99.4% (inactive),102% (inactive),102% (inactive),–
COc1ccc(C(=O)C(O)c2ccc(OC)cc2)cc1 (stereo unspecified),98.4% (inactive) and 92.7% (inactive),92.5% (inactive) and 96.2% (inactive),96.6% (inactive) and 102% (inactive),109% (inactive) and 108% (inactive),96.2% (inactive),102% (inactive),109% (inactive) and 103% (inactive),103% (inactive),110% (inactive) and 108% (inactive),–
CC1=CC(=O)c2cccc(NC3=NCCO3)c21,100% (inactive),94.2% (inactive),99.4% (inactive),84.9% (inactive),77.6% (inactive),87.8% (inactive),92.3% (inactive),91.9% (inactive),102% (inactive),–
Nc1ccccc1SC(CC(=O)c1ccccc1)c1cccc([N+](=O)[O-])c1 (stereo unspecified),87.1% (inactive) and 90.4% (inactive),–,113% (inactive) and 96.1% (inactive),95.3% (inactive) and 95.4% (inactive),95.9% (inactive),84.4% (inactive) and 73.3% (inactive),95.1% (inactive) and 78.7% (inactive),113% (inactive) and 91.8% (inactive),102% (inactive) and 109% (inactive),105% (inactive) and 100% (inactive)
O=C(c1ccccc1)C1(Br)CCCCC1,98% (inactive),87.5% (inactive),93.4% (inactive),96% (inactive),88.1% (inactive),95.6% (inactive),96.8% (inactive),91.5% (inactive),129% (inactive),–
O=C(c1ccncc1)c1c(Cc2ccccc2)ccc2ccccc12,55.2% (inactive),82.5% (inactive),74.2% (inactive),95.1% (inactive),82% (inactive),–,72.2% (inactive),104% (inactive),87% (inactive),–
COCCNC(C)=O,107% (inactive),90.3% (inactive),108% (inactive),98.4% (inactive),102% (inactive),96.6% (inactive),104% (inactive),97.5% (inactive),108% (inactive),–
COc1ccc(/C=C/C(=O)O)cc1OC,108% (inactive) and 98.7% (inactive),102% (inactive) and 107% (inactive),101% (inactive) and 115% (inactive),104% (inactive) and 105% (inactive),89% (inactive) and 97.1% (inactive),102% (inactive) and 84% (inactive),–,102% (inactive) and 105% (inactive),104% (inactive) and 115% (inactive),–
O=C(O)c1ccc2c3ccc(C(=O)O)c4c(C(=O)O)ccc(c5ccc(C(=O)O)c1c25)c43,87.8% (inactive),92.2% (inactive),100% (inactive),92.4% (inactive),112% (inactive),–,–,107% (inactive),104% (inactive),–
C/C=C/C(=O)OCCCCCCCCCCCC,105% (inactive),87.3% (inactive),114% (inactive),102% (inactive),96.5% (inactive),96.3% (inactive),84.2% (inactive),95% (inactive),105% (inactive),–
C(#CCN1CCOCC1)CCCN1CCOCC1,109% (inactive) and 105% (inactive),100% (inactive) and 115% (inactive),119% (inactive) and 99% (inactive),93.5% (inactive) and 99.9% (inactive),–,105% (inactive) and 95.4% (inactive),105% (inactive) and 100% (inactive),110% (inactive) and 100% (inactive),105% (inactive) and 104% (inactive),–
CN(C)C(=S)N(C)C,99.4% (inactive),108% (inactive),140% (inactive),95.6% (inactive),93.4% (inactive),83.2% (inactive),100% (inactive),108% (inactive),123% (inactive),–
COc1ccc(S(=O)(=O)c2ccc(F)cc2)cc1,102% (inactive),97.1% (inactive),117% (inactive),109% (inactive),92.7% (inactive),83.3% (inactive),–,103% (inactive),113% (inactive),–
CCOc1ccc(/C=C\C(=O)O)cc1,109% (inactive),114% (inactive),107% (inactive),135% (inactive),86.9% (inactive),–,–,104% (inactive),129% (inactive),–
N#Cc1c[nH]n2ccnc12,99.3% (inactive),96% (inactive),98.7% (inactive),86% (inactive),99.5% (inactive),–,86.7% (inactive),97.3% (inactive),109% (inactive),–
CCCCOC1NC(=O)NC(=O)C1(F)C(=O)OCC (stereo unspecified),79.6% (inactive) and 55.9% (inactive),101% (inactive) and 102% (inactive),74% (inactive) and 67.9% (inactive),76.9% (inactive) and 43.3% (inactive),67.6% (inactive) and 85.6% (inactive),–,–,93% (inactive) and 67.6% (inactive),61.7% (inactive) and 53.9% (inactive),–
CCn1c2ccc(N(C)C)cc2c2cc(N(C)C)ccc21,92.1% (inactive),97.4% (inactive),95.2% (inactive),90.2% (inactive),90.6% (inactive),77.3% (inactive),85.7% (inactive),102% (inactive),46.8% (inactive),–
COc1ccc(CCNC(=S)NN)cc1OC,99.5% (inactive),106% (inactive),108% (inactive),117% (inactive),94.8% (inactive),102% (inactive),106% (inactive),109% (inactive),112% (inactive),–
O=c1[nH]c(=S)[nH]n1C(=S)n1[nH]c(=S)[nH]c1=O,110% (inactive),85% (inactive),96.8% (inactive),97.2% (inactive),82.2% (inactive),84.6% (inactive),93.6% (inactive),106% (inactive),111% (inactive),–
COc1cc(C2c3cc4c(cc3C(OC(=O)C[n+]3ccccc3)C3COC(=O)C23)OCO4)cc(OC)c1OC (stereo unspecified),20.8% (inactive),22.5% (inactive),33% (inactive),19.3% (inactive),71.5% (inactive),-23.4% (active),7.1% (active),25.8% (inactive),-56.3% (active),–
NCCCCCC(=O)O,97.6% (inactive) and 104% (inactive) and 92.2% (inactive),101% (inactive) [middle of 4 runs],–,99.7% (inactive) and 105% (inactive) and 97.7% (inactive),97.2% (inactive) and 90.1% (inactive),100% (inactive) [middle of 4 runs],94.1% (inactive) and 100% (inactive) and 99.7% (inactive),107% (inactive) [middle of 4 runs],114% (inactive) and 104% (inactive) and 95.2% (inactive),–
CCC(C)NC(=O)c1ccccc1C (stereo unspecified),91.7% (inactive),93.6% (inactive),97.7% (inactive),92.1% (inactive),84.5% (inactive),94.2% (inactive),100% (inactive),95.7% (inactive),103% (inactive),–
COc1ccc(/C=N/Nc2nc3ccccc3s2)cc1,105% (inactive),99.4% (inactive),86.7% (inactive),91.9% (inactive),81.6% (inactive),89% (inactive),–,111% (inactive),84.1% (inactive),–
COC(=O)CCOc1ccccc1,85.4% (inactive),105% (inactive),103% (inactive),101% (inactive),86.2% (inactive),87.9% (inactive),85% (inactive),95.3% (inactive),118% (inactive),–
CCc1ccccc1-n1[nH]c(C)c(C=N)c1=O,102% (inactive),89% (inactive),106% (inactive),135% (inactive),98.6% (inactive),102% (inactive),126% (inactive),112% (inactive),120% (inactive),–
COc1ccc([N+](=O)[O-])cc1OC,98.5% (inactive) and 106% (inactive),101% (inactive) and 98.2% (inactive),105% (inactive),98.2% (inactive) and 109% (inactive),93.5% (inactive) and 92.7% (inactive),111% (inactive) and 93.7% (inactive),93% (inactive) and 92.9% (inactive),104% (inactive) and 95% (inactive),112% (inactive) and 115% (inactive),–
N#Cc1ccc(/C=C/C(=O)c2ccccc2)cc1,100% (inactive) and 95.2% (inactive),105% (inactive) and 107% (inactive),93.2% (inactive) and 98.2% (inactive),96.6% (inactive) and 110% (inactive),73.1% (inactive) and 85.7% (inactive),83.1% (inactive),88.2% (inactive) and 98.7% (inactive),102% (inactive),81.6% (inactive) and 113% (inactive),–
CCCCCCC(C)CC1=C(O)c2ccccc2C(=O)C1=O (stereo unspecified),42.2% (inactive),37.3% (inactive),51.7% (inactive),59.3% (inactive),67% (inactive),–,36% (inactive),27.1% (inactive),80.2% (inactive),–
CN(C)c1ccc(C(=N)c2ccc(N(C)C)cc2)cc1,56.4% (inactive) and 41.9% (inactive),74.5% (inactive) and 47.3% (inactive),58.1% (inactive) and 60.9% (inactive),26.3% (inactive) and 37.2% (inactive),32.5% (inactive) and 27.5% (inactive),-23.9% (active) and 17.8% (inactive),32% (inactive) and 24.2% (inactive),47.4% (inactive) and 40.2% (inactive),17.5% (inactive) and 13.2% (inactive),–
